{"source": "PubChem BioAssay AID430", "about": "(Sanford-Burnham Center for Chemical Genomics, 2006)", "note": "Hit rate of the full screen: of about 63,000 compounds, about 1,100 (1.7%) were called active. For the sample, actives were picked, then their nearest neighbours and some compounds at random. Potency and affinity values are given separately. Unmarked numbers belong to inactive results. Rule as the data show it: active = cytotoxicity above about 50%; inactive = the rest."}
{"assay": "HPDE-C7 pancreatic duct cell viability loss – fluorescence, HTS (AID 430);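 also: cells exposed to compound for 48 hours before viability readout; 0% = vehicle and 100% = reference cytotoxic drug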", "details": "HPDE-C7 pancreatic duct cells viability, at 10 µM, active compounds read high"}
{"smiles": "CC(C)n1c(C(=O)OCC(=O)NCc2ccc3c(c2)OCO3)cc2sccc21", "cytotoxicity": "45%"}
{"smiles": "CCOC(=O)c1sc2nc(NC(=O)C(C)(C)C)sc2c1C", "cytotoxicity": "1.8%"}
{"smiles": "CN1CCN(c2nc(N3CCN(CCO)CC3)nc3ccccc23)CC1", "cytotoxicity": "-2.1%"}
{"smiles": "CCOC(=O)c1ccc(NC(=O)CCc2nc(-c3ccc(Cl)cc3)no2)cc1", "cytotoxicity": "-3.7%"}
{"smiles": "CC1=C(C(=O)Nc2ccccc2)C(c2ccco2)C(C#N)=C(SCc2ccccc2)N1", "note": "(stereo not drawn)", "cytotoxicity": "63.1% (active)"}
{"smiles": "CC(C)CN(C#N)c1nc(N2CCOCC2)nc(N2CCOCC2)n1", "cytotoxicity": "6.3%"}
{"smiles": "COc1ccc(NC(=O)CSc2nnc(-c3ccco3)n2C)cc1", "cytotoxicity": "-10.6%"}
{"smiles": "CN(c1nc(-c2ccccc2)cs1)C1CCS(=O)(=O)C1", "note": "(stereo not drawn)", "cytotoxicity": "4.5%"}
{"smiles": "Cc1c(C(=O)NCCc2ccccc2)oc2ccc(S(=O)(=O)N3CCOCC3)cc12", "cytotoxicity": "-7.6%"}
{"smiles": "COc1ccc(Cc2nnc(SCC(=O)NCC3CCCO3)o2)cc1", "note": "(stereo not drawn)", "cytotoxicity": "0.6%"}
{"smiles": "O=C(Nc1ccc2c(c1)CCC2)c1cnn2c1NC(c1ccco1)CC2C(F)(F)F", "note": "(stereo not drawn)", "cytotoxicity": "-4.4%"}
{"smiles": "COC(=O)CSc1nc2ccc(NC(C)=O)cc2s1", "cytotoxicity": "-5.9%"}
{"smiles": "COc1ccc(-c2oc3ncn4nc(COc5ccccc5)nc4c3c2-c2ccc(OC)cc2)cc1", "cytotoxicity": "54.9% (active)"}
{"smiles": "CCOC(=O)c1ccc(OCC(=O)c2ccc(O)cc2O)cc1", "cytotoxicity": "-2.2%"}
{"smiles": "Clc1ccc(Cn2nnc(-c3ccc(CN4CCOCC4)cc3)n2)cc1", "cytotoxicity": "-26.4%"}
{"smiles": "CCOC(=O)c1cc(-c2ccncc2)nc2c1c(C)nn2C", "cytotoxicity": "4%"}
{"smiles": "CCCCn1c(NC(C)=O)c(C#N)c2nc3ccccc3nc21", "cytotoxicity": "-2.1%"}
{"smiles": "CC(=O)Nc1cccc(-c2nc3ccc(NC(C)=O)cc3[nH]2)c1", "cytotoxicity": "9.5%"}
{"smiles": "CCOCCCNC(=O)C(Cc1ccccc1)NC(=O)c1ccco1", "note": "(stereo not drawn)", "cytotoxicity": "-8.1%"}
{"smiles": "CSc1cccc(-n2cc(-c3ccc4c(c3)OCO4)[nH]c2=O)c1", "cytotoxicity": "52.8% (active)"}
{"smiles": "N#CC1=C(SCC(=O)c2ccccc2)NC2=C(C(=O)CCC2)C1c1ccco1", "note": "(stereo not drawn)", "cytotoxicity": "54.3% (active)"}
{"smiles": "Cn1cc(C(=O)NCCN2CCN(c3cccc(Cl)c3)CC2)c2c3ccccc3n(C)c2c1=O", "cytotoxicity": "-12.1%"}
{"smiles": "CCN(CC)CCCN(Cc1cc2cc3c(cc2[nH]c1=O)OCCO3)C(=O)Nc1ccc(F)cc1", "cytotoxicity": "0.9%"}
{"smiles": "COC(=O)c1ccc2c(c1)N(Cc1nc(-c3cccc(C)c3)oc1C)C(=O)C1CCCN21", "note": "(stereo not drawn)", "cytotoxicity": "55.8% (active)"}
{"smiles": "CCCCOc1ccc(OCCCC)c2c1NC1(N2)C(=O)N(C(C)=O)c2ccccc21", "cytotoxicity": "69.8% (active)"}
{"smiles": "COc1ccc(-c2[nH]c(-c3ccc(F)cc3)nc2SCC(=O)NCc2ccco2)cc1OC", "cytotoxicity": "0.1%"}
{"smiles": "COc1cc(C)c(C(C)C)cc1S(=O)(=O)N1CCN(C)CC1", "cytotoxicity": "-22.7%"}
{"smiles": "CCNC(=O)C1CC(=O)N(Cc2ccc3c(c2)OCO3)C(=Nc2ccc(OCC)cc2)S1", "note": "(stereo not drawn)", "cytotoxicity": "-4.1%"}
{"smiles": "CCCn1c(SCC(=O)Nc2c(CC)cccc2CC)nnc1C(C)C", "cytotoxicity": "-2.4%"}
{"smiles": "CC1(C)Cc2c(c(N3CCOCC3)nc3snc(Br)c23)CO1", "cytotoxicity": "5.4%"}
{"smiles": "COc1ccc(Nc2cc(C(=O)NCCCN3CCN(C)CC3)c3ccccc3n2)c(OC)c1", "cytotoxicity": "2%"}
{"smiles": "Clc1ccc(-c2ccc(-c3nn4c(-c5ccco5)nnc4s3)o2)cc1", "cytotoxicity": "-11.9%"}
{"smiles": "CCOC(=O)c1[nH]c2c(c1C)C(=O)CC(c1ccc(F)cc1)C2", "note": "(stereo not drawn)", "cytotoxicity": "70.4% (active)"}
{"smiles": "COc1ccccc1N1CCN(c2ccc(-c3ccccc3)nn2)CC1", "cytotoxicity": "61.1% (active)"}
{"smiles": "Cc1ccc(NC(=O)c2ccco2)cc1NC(=O)CSc1nnc(-c2cccs2)n1C", "cytotoxicity": "-3.6%"}
{"smiles": "CNC(=O)c1ccccc1NC(=O)c1c(O)c2c([nH]c1=O)CCCC2", "cytotoxicity": "0%"}
{"smiles": "Cc1ccc(S(=O)(=O)C2(S(=O)(=O)c3ccc(C)cc3)CCCC2)cc1", "cytotoxicity": "54.6% (active)"}
{"smiles": "COc1ccc(OC)c(-c2nc(C)sc2CC(=O)O)c1", "cytotoxicity": "-6.4%"}
{"smiles": "CC12CC(NC(=O)N1c1cccc(C(=O)NCc3ccc4c(c3)OCO4)c1)c1cc(Cl)ccc1O2", "note": "(stereo not drawn)", "cytotoxicity": "27.3%"}
{"smiles": "Cc1ccc(-c2nn(CC(=O)NCCN3CCOCC3)c(=O)c3ccccc23)cc1", "cytotoxicity": "0.5%"}
{"smiles": "COC(=O)c1cc(COC(=O)c2cccnc2SC)oc1C", "cytotoxicity": "-9.4%"}
{"smiles": "CCOc1cccc2cc(-c3nnc(-c4ccccc4)o3)c(=O)oc12", "cytotoxicity": "-14.9%"}
{"smiles": "O=C(Nc1nnc(-c2ccccc2Cl)o1)c1ccco1", "cytotoxicity": "6.6%"}
{"smiles": "Nc1nc(-c2ccccc2)cc(N2CCCCC2)n1", "cytotoxicity": "50.6% (active)"}
{"smiles": "CCOc1cc2c(C#N)c(N3CCOCC3)nc(N)c2c(N)n1", "cytotoxicity": "23%"}
{"smiles": "COc1ccc(-c2nc(N)ncc2-c2csc(C)n2)c(O)c1", "cytotoxicity": "-25%"}
{"smiles": "C=CCn1c(NC(=O)c2ccccc2Cl)c(C#N)c2nc3ccccc3nc21", "cytotoxicity": "17.3%"}
{"smiles": "CCN(CC)c1ccc(C2Nc3cccc4cccc(c34)N2)c(O)c1", "cytotoxicity": "30.4%"}
{"smiles": "Cc1ccc(-n2cc(-c3ccccc3)[nH]c2=O)cc1F", "cytotoxicity": "-20.5%"}
{"smiles": "Cn1cccc1CNC(=O)Nc1ccc(Cl)cc1", "cytotoxicity": "-23.2%"}
{"smiles": "Cc1ccc2[nH]c(=O)c(CNC(C)(C)C)cc2c1", "cytotoxicity": "1.4%"}
{"smiles": "CCOc1ccc(-c2n[nH]c(C)c2-c2ccccc2OC)c(O)c1", "cytotoxicity": "-12.5%"}
{"smiles": "COc1ccc(OC)c(C2NC(=O)NC(C)=C2C(=O)Nc2ccc(C)cc2C)c1", "note": "(stereo not drawn)", "cytotoxicity": "-13.3%"}
{"smiles": "O=C(NCCC1=CCCCC1)C1CCCN(S(=O)(=O)c2cnc[nH]2)C1", "note": "(stereo not drawn)", "cytotoxicity": "-2.1%"}
{"smiles": "Cc1cc(NC(=O)COC(=O)c2cccc(S(=O)(=O)N3CCOCC3)c2)no1", "cytotoxicity": "-14.7%"}
{"smiles": "CSCCC(C(=O)Nc1ccc2c(c1)OCO2)N1C(=O)c2ccccc2C1=O", "note": "(stereo not drawn)", "cytotoxicity": "0.6%"}
{"smiles": "O=C(Nc1cccc(C(F)(F)F)c1)c1cccnc1N1CCN(CCO)CC1", "cytotoxicity": "-10.8%"}
{"smiles": "COC(=O)/C(=C1/Oc2cc3c(cc2S1)OCO3)C(F)(F)F", "cytotoxicity": "-28.2%"}
{"smiles": "C1=C(CCNc2ncnc3nc[nH]c23)CCCC1", "cytotoxicity": "0%"}
{"smiles": "O=C(Nc1nnc(C2CCCCC2)s1)c1ccc(Br)s1", "cytotoxicity": "7%"}
{"smiles": "Cc1cc(=O)c2cc(Cl)ccc2[nH]1", "cytotoxicity": "-15%"}
{"smiles": "O=C(Nc1cc(C(F)(F)F)ccc1N1CCOCC1)c1cccnc1", "cytotoxicity": "4.3%"}
{"smiles": "COc1ccc(OC)c(C2C=C(c3ccc(C)c(C)c3)Nc3nnnn32)c1", "note": "(stereo not drawn)", "cytotoxicity": "10.4%"}
